Experimental data reported in PubChem BioAssay AID2314 (National Center for Advancing Translational Sciences (NCATS), 2010).
Out of some 300,000 compounds screened, about 37,000 (12%) were called active. The list comes from a sample in which actives are over-represented; it also holds similar structures and randomly drawn compounds. Unmarked numbers belong to inactive results. Rule as the data show it: active = max response mostly above about 13% (no sharp cut-off); inactive = mostly below about 14%.

Test: Cycloheximide Counterscreen for Small Molecule Inhibitors of Shiga Toxin; also: read at 38.3 µM for the half of the compounds with a filed dose; 0% is about no effect
Details: cell reporter, cycloheximide protein synthesis inhibition counterscreen; stronger effect = higher value

Row | Structure (SMILES) | max response
1 | COC(=O)C1CCN(CC(N)=O)CC1 | -5.67%
2 | CCOc1ccccc1/C=N/NC(=O)CNC(=O)COc1ccccc1 | 8.7%
3 | O=C(Nc1cccc2ccccc12)N1CCC2(CC1)OCCO2 | 22.3% (active)
4 | O=C(Nc1ncc2c(n1)CC(c1ccco1)CC2=O)c1ccc(Cl)cc1 (stereo not drawn) | -2.44%
5 | O=C(O)COc1ccc(-c2nccc(-c3cccs3)n2)cc1 | -3.38%
6 | COC(=O)[C@]1(S(=O)(=O)c2ccccc2)C[C@@H]2ON=C(c3ccc(OC)cc3)[C@@H]2C1 | 12.7%
7 | O=C(COC(=O)/C=C/c1ccc(S(=O)(=O)N2CCCCCC2)cc1)NCc1ccccc1Cl | 0.471%
8 | CCCN1C(=O)C(Cc2nc3ccccc3c(=O)n2-c2ccccc2)c2cc(C)ccc21 (stereo not drawn) | -6.23%
9 | COc1ccc(N2CCN(C(=O)c3cccs3)CC2)cc1 | 20.7% (active)
10 | O=C(CC1NCCc2ccccc21)Nc1cccc(Cl)c1 (stereo not drawn) | 30.4% (active)
11 | COc1ccc(CCNC(=O)C2CCCN(S(=O)(=O)c3ccc(OC)cc3)C2)cc1 (stereo not drawn) | -5.86%
12 | COC(=O)Cc1ccc(N(Cc2ccccc2F)S(=O)(=O)c2ccc(Br)cc2)cc1 | -4.43%
13 | CS(=O)(=O)Nc1cccc(C2=NN(C(=O)c3cccc(F)c3)C(c3cccs3)C2)c1 (stereo not drawn) | -2.01%
14 | Cc1ccc(N2C(=O)C3C(c4ccccc4)(C2=O)C3(c2ccccc2)c2ccccc2)cc1 (stereo not drawn) | -4.14%
15 | Cc1c(Cl)cccc1NC(=O)NCCCN1CCCC1=O | -0.801%
16 | CC(C)CN(Cc1c(O)ccc2c(=O)c(-c3ccccc3)coc12)CC(C)C | 8.57%
17 | COc1ccc(/C=C(\C#N)C(=O)NCCCn2ccnc2)cc1 | -5.64%
18 | COc1ccc(NC(=O)C2C3CCC(O3)C2C(=O)O)cc1OC (stereo not drawn) | -2.93%
19 | Nc1nonc1C(=O)NCCc1ccccc1 | 10.9%
20 | COc1cc(NS(=O)(=O)c2ccccc2)ccc1-n1nc(C)cc1C | -2.43%
21 | CC1CC2=C(CC1/C=N/NC(N)=S)C(C)(C)CCC2 (stereo not drawn) | -1.08%
22 | O=C(Cc1ccccc1F)NC1CCSc2ccccc21 (stereo not drawn) | -2.13%
23 | O=C(c1cc2ccccc2s1)N1CCN(c2ccccn2)CC1 | -0.772%
24 | Cc1ncc(CC(=O)n2cc(C(=O)c3cc(Cl)ccc3O)cn2)s1 | 11.2%

Row | Structure (SMILES) | max response
25 | Fc1ccc(Cl)cc1-c1nc(Nc2ccncc2)c2nccnc2n1 | 1.12%
26 | O=C(Cc1ccc2c(c1)CCCC2)Nc1ccccc1Cl | 15.4% (active)
27 | Cc1cc(-c2ccc(S(=O)(=O)N3CCN(c4cccc(C(F)(F)F)c4)CC3)s2)on1 | 1.18%
28 | CCN(CC)c1ccc(NC(=O)c2ccc(Cl)nc2)cc1 | 16.7% (active)
29 | Cn1c(=NC(=O)c2ccco2)sc2cccc(F)c21 | 72.9% (active)
30 | CC1CCN(C(=O)c2ccc3c(c2)NC(=O)CN3)CC1 | -6.43%
31 | CCCc1ccc(C(=O)[C@@H]2[C@@H](C(C)=O)N3c4ccc(F)cc4C=C[C@@H]3[C@@]23C(=O)Nc2ccccc23)cc1 | -1.55%
32 | CN(C)CCSc1nc(N)c2c3c(sc2n1)COC(C)(C)C3 | -2.73%
33 | Cc1ccc(-n2c(-c3ccc(Cl)cc3)n[nH]c2=S)cc1 | -1.99%
34 | O=C(Nc1ccccc1)c1ccc2nsnc2c1 | 29.1% (active)
35 | Cc1cc(C(=O)N/N=C/c2ccccn2)c2ccccc2n1 | -8.99%
36 | CCOC(=O)N1CCN(C(=O)COc2ccc(Cl)cc2C)CC1 | -3.61%
37 | COC(=O)c1ccc(CSc2nncn2C)cc1 | 62.2% (active)
38 | COc1ccccc1NC(=S)N1CCN(c2ccc(F)cc2)CC1 | -1.91%
39 | O=C1c2ccccc2C(=O)N1c1cccc2ccccc12 | -0.411%
40 | O=C(CN1CCN(S(=O)(=O)c2ccc(F)cc2)CC1)NC1CC1 | 1.9%
41 | Cc1cccc(OCC(O)Cn2c(N3CCCCC3)nc3c2c(=O)[nH]c(=O)n3C)c1 (stereo not drawn) | 14.8%
42 | COc1cccc(-n2c(N)cc(=O)nc2SCC(=O)Nc2cc(C)on2)c1 | -3.66%
43 | COc1ccc(/C=C(\NC(=O)c2ccccc2)C(=O)NCCN2CCOCC2)cc1OC | -1.94%
44 | CC(C)Oc1ccc(CN2CCC(n3nccc3NC(=O)c3cccnc3)CC2)cc1 | 2.69%
45 | CCOC(=O)C1(CCOc2ccccc2)CCN(Cc2cc(OC)cc(OC)c2)CC1 | -1.48%
46 | O=C(Nc1ccccc1-c1nc2ccccc2[nH]c1=O)c1cccs1 | 0.926%
47 | CCOc1ccc(Br)cc1S(=O)(=O)Nc1ccc(C(=O)OC(C)C(=O)N(C)c2ccccc2)cc1 (stereo not drawn) | 0.522%
48 | CC(=O)Nc1ccc(OCC(=O)NCc2ccc(C)cc2)cc1 | 7.82%

Row | Structure (SMILES) | max response
49 | CCOC(=O)c1nc(-c2ccc3c(c2)OCO3)[nH]c1C | 29% (active)
50 | O=C(c1ccc(F)cc1)N1CCCC(c2nc(-c3cccs3)no2)C1 (stereo not drawn) | 20.3%
51 | O=C(c1cc(C(=O)N2CCN(c3ccc(F)cc3)CC2)cc([N+](=O)[O-])c1)N1CCN(c2ccc(F)cc2)CC1 | 1.24%
52 | Cc1cc(C)cc(OCC(=O)NNC(=O)CCN2C(=O)c3ccccc3C2=O)c1 | -0.614%
53 | COc1cccc(-n2c(SCC(=O)c3c[nH]c4ccccc34)nc3ccccc3c2=O)c1 | -2.32%
54 | COc1ccc(/C=C/C(=O)NC(=S)N2CCCC(C(N)=O)C2)cc1 (stereo not drawn) | 12.7%
55 | COC(=O)C1=C(C)NC(=O)NC1/C=C/c1ccccc1 (stereo not drawn) | 0.456%
56 | CCOC(=O)C1CCN(C(=O)c2ccccc2N(C)S(=O)(=O)c2ccccc2)CC1 | -2.92%
57 | O=C(COC(=O)c1ccc(F)cc1)Nc1nc2ccc([N+](=O)[O-])cc2s1 | 0.781%
58 | COCCCNC(=O)/C=C/c1ccc(OCc2c(F)cccc2Cl)cc1 | -7.84%
59 | CNC(=O)C1CCN(S(=O)(=O)c2c(C)noc2/C=C/c2cccc(C)c2)CC1 | -3.52%
60 | CC(=O)c1ccc(S(=O)(=O)N2CCC(Oc3ccc(-n4cnnn4)cc3)CC2)cc1 | -8.92%
61 | O=C(NC1CCCC1)C(c1ccco1)N(C(=O)c1csnn1)c1ccccc1 (stereo not drawn) | -5.09%
62 | CCOC(=O)C1C(c2ccc(O)cc2)NC(=O)NC1(O)C(F)(F)F (stereo not drawn) | -1.88%
63 | COc1ccc(C(=O)NC2=NCCS2)c(OC)c1 | 32.6% (active)
64 | C=CCNc1nc(Nc2ccc(Cl)cc2)nc(OC)n1 | 35.6% (active)
65 | COc1ccc(CNc2c(CO)cnc3c2cnn3C)cc1 | 8.91%
66 | CCc1ccc2c(c1)C(c1ccc([N+](=O)[O-])cc1)=NNC(c1ccccc1)=N2 | 33.3% (active)
67 | CC(=O)Nc1ccc(N2C(=O)C3C4C=CC(CC4)C3C2=O)cc1 (stereo not drawn) | 3.43%
68 | O=C(COC(=O)CCc1nc2ccccc2c(=O)[nH]1)Nc1ccc(N2CCOCC2)cc1 | 2.13%
69 | O=C(N/N=C/c1ccc([N+](=O)[O-])cc1)c1c[nH]c2ccccc12 | 26.3% (active)
70 | Cc1ccc(-c2nnc(-c3ccc(NC(=O)c4cccs4)cc3)o2)cc1 | -3.98%
71 | O=CN1CCN(C2CC(=O)N(c3ccc4c(c3)OCO4)C2=O)CC1 (stereo not drawn) | 11.4%
72 | Cc1cc(C)cc(NC(=O)CSc2ccccc2)c1 | 18.6% (active)

Row | Structure (SMILES) | max response
73 | CC[C@]1(c2ccccc2OC)C(=O)N(C(=O)OC)N1C(=O)OC | 29.1% (active)
74 | Cn1c(CCN2CCCC2)nc2cc(NS(=O)(=O)c3ccccc3)ccc21 | 9.99%
75 | O=C(O)CCc1cccnc1 | 2.51%
76 | O=C(N/N=C/c1cc(Cl)cc([N+](=O)[O-])c1O)C(O)(c1ccccc1)c1ccccc1 | -1.36%
77 | Cc1cc(O)cc(O)c1C(=O)Cc1cnn(-c2ccccc2)c1 | 14%
78 | CCOC(=O)c1c(S(=O)(=O)Nc2cccc(Cl)c2)c(C)n(C)c1C | 5.3%
79 | O=C(COC(=O)C1CC2C=CC1C2)Nc1ccccc1 (stereo not drawn) | 27.3% (active)
80 | O=C(NCCN1CCOCC1)c1c(F)c(F)c(F)c(F)c1F | -3.15%
81 | COc1ccc(N2CCN(C(=O)CNC(=O)c3ccc(Br)o3)CC2)cc1 | -1.81%
82 | COc1cccc(C2c3[nH]c4ccccc4c3CCN2Cc2cccc(C)n2)c1 (stereo not drawn) | -0.212%
83 | O=C(NCC(=O)N1CCC2(CC1)NCCc1[nH]cnc12)c1ccc(Br)cc1 | 1.26%
84 | CCOC(=O)c1c(N)nn(C(=O)c2ccccc2)c1-c1ccccc1 | -1.7%
85 | CC(=NC1CCN(Cc2ccccc2)CC1)c1c(O)[nH]c(=O)[nH]c1=O | -1.74%
86 | Cc1cc(OCCOc2cccc3cccnc23)c(C)cc1Cl | 2.3%
87 | COc1ccc(Cn2c(O)c(/C=C3/C=CC=N3)c(=O)[nH]c2=O)cc1 | 1.33%
88 | Cc1cccc(N2CCN(C(=O)c3cccc(S(=O)(=O)N4CCc5ccccc5C4)c3)CC2C)c1 (stereo not drawn) | 1.1%
89 | OCCNCc1cccc(OCc2ccccc2Cl)c1 | -3.04%
90 | Cn1c(CC2Sc3ccccc3NC2=O)nnc1SCC(=O)c1ccc(Cl)cc1 (stereo not drawn) | 6.52%
91 | O=S(=O)(c1ccccc1)N1CN(Cc2ccc(F)cc2)c2nc3ccccc3nc21 | 19.8% (active)
92 | COc1cccc(Nc2nnc(SCC(=O)N3CC(=O)Nc4ccccc43)s2)c1 | -2.67%
93 | Cc1ccc(C(=O)NC(=S)Nc2ccc3[nH]c(=O)[nH]c3c2)cc1C | 2.1%
